# Literature values, collected in PubChem BioAssay AID977610.
# Screen size: about 3,600 compounds; about 3,600 (100%) were called active. No cut-off is given here; in the data, nearly all actives have Ki up to about 18000 µM. So high a share suggests a set chosen from earlier hits. Some of the results follow. Bridge positions count the residues as written; N and C are the ends. Square brackets hold non-standard residues; d marks the D form. Peptide text beside a SMILES is read from it. Orn(CH(NH2)2) = NC(N)NCCC[C@H](N)C(=O)O
# Assay: PubChem AID 977610
# Settings: PDB protein-ligand complexes, literature Ki
compound,measurement,setting,value
CC(C)C[C@H](NC(=O)[C@@H]1CSSC[C@H]2C[C@H](NC(=O)CN)C(=O)N[C@@H](CC(C)C)C(=O)NCC(=O)N[C@@H](CCCN=C(N)N)C(=O)NCC(=O)N[C@@H](CSS2)C(=O)N[C@@H](CCC(=O)O)C(=O)N[C@@H](CC(N)=O)C(=O)N[C@@H](Cc2cnc[nH]2)C(=O)N[C@@H](CCCN=C(N)N)C(=O)N1)C(N)=O,Ki,"protein: Urokinase-type plasminogen activator, PDB entry 4os6",0.36 µM (active)
NC(=O)C[C@@H]1NC(=O)[C@@H](N)CSSC[C@@H](C(=O)NCC(=O)O)NC(=O)[C@H](CCCN=C(N)N)NC(=O)CNC1=O (H-CNGRCG-OH; disulfide 1-5),Ki,"protein: Aminopeptidase N pAPN, PDB entry 4ou3",38.7 µM (active)
CC(C)C[C@H](NC(=O)[C@@H]1CSS[C@@H]2CSSC[C@H](NC(=O)CNC(=O)[C@H](CCCN=C(N)N)NC(=O)CNC(=O)[C@H](CC(C)C)NC(=O)[C@@H](NC(=O)CN)C2)C(=O)N[C@@H](CCC(=O)O)C(=O)N[C@@H](CC(N)=O)C(=O)N[C@@H](Cc2cnc[nH]2)C(=O)N[C@@H](CCCN=C(N)N)C(=O)N1)C(N)=O,Ki,"protein: Urokinase-type plasminogen activator, PDB entry 4os2",0.2 µM (active)
CSCC[C@@H]1NC(=O)[C@H](CCCNC(N)N)NC(=O)[C@H](Cc2cnc[nH]2)NC(=O)[C@H](CC(N)=O)NC(=O)[C@H](CCC(=O)O)NC(=O)[C@H](CC(C)C)NC(=O)CNC(=O)[C@H](CCCNC(N)N)NC(=O)[C@H](Cc2c[nH]c3ccccc23)NC(=O)[C@H](CO)NC(=O)[C@@H](N)CSSC[C@@H](C(=O)O)NC1=O (H-CSW[Orn(CH(NH2)2)]GLENH[Orn(CH(NH2)2)]MC-OH; disulfide 1-12),Ki,"protein: Plasminogen activator, urokinase, PDB entry 2nwn",0.5 µM (active)
"CC(C)C[C@H](NC(=O)[C@@H]1CSSC[C@H](N)C(=O)N[C@H]2CSSC[C@H](NC(=O)CNC(=O)[C@H](CCCNC(N)N)NC(=O)CNC(=O)[C@H](CC(C)C)NC2=O)C(=O)N[C@@H](CCC(=O)O)C(=O)N[C@@H](CC(N)=O)C(=O)N[C@@H](Cc2cnc[nH]2)C(=O)N[C@@H](CCCNC(N)N)C(=O)N1)C(N)=O (H-CCLG[Orn(CH(NH2)2)]GCENH[Orn(CH(NH2)2)]CL-NH2; disulfide 1-12, 2-7)",Ki,"protein: Urokinase-type plasminogen activator (C122A, N145Q mutation), PDB entry 4gly",7.7 µM (active)
O=c1cc(-c2ccc(Br)cc2)oc2ccccc12,Ki,"protein: Tankyrase-2, PDB entry 4kzu",0.313 µM (active)
COc1ccc(CC[C@@H](OC(=O)[C@@H]2CCCCN2C(=O)[C@H](c2cc(OC)c(OC)c(OC)c2)[C@@H]2CC=CCC2)c2cccc(OCC(=O)NCc3c(O)ccc4cc5ccc(=O)cc-5oc34)c2)cc1OC,Ki,"protein: Peptidyl-prolyl cis-trans isomerase FKBP4 FKBP52FK1FK2, PDB entry 4tw8",2.61 µM (active)
COc1ccc(CC[C@@H](OC(=O)[C@@H]2CCCCN2C(=O)[C@H](c2cc(OC)c(OC)c(OC)c2)[C@@H]2C=CCCC2)c2cccc(OCCN3CCOCC3)c2)cc1OC,Ki,"protein: Peptidyl-prolyl cis-trans isomerase FKBP5 FKBP51FK1, PDB entry 4tw7",0.026 µM (active)
C=CC[C@H](C(=O)N1CCCC[C@H]1C(=O)O[C@H](CCc1ccc(OC)c(OC)c1)c1cccc(OCC(=O)O)c1)c1cc(OC)c(OC)c(OC)c1,Ki,"protein: Peptidyl-prolyl cis-trans isomerase FKBP5 FKBP51FK1, PDB entry 4tw6",61 µM (active)
OC[C@H]1CNC[C@@H](O)[C@@H]1O,Ki,"protein: Beta-glucosidase 1, PDB entry 4iic",14 µM (active)
OC[C@H]1CNC[C@@H](O)[C@@H]1O[C@@H]1O[C@H](CO)[C@@H](O)[C@H](O)[C@@H]1O,Ki,"protein: GH26 beta-mannanase CjMan26C from Cellvibrio japonicus, PDB entry 4cd4",0.263 µM (active)
same,Ki,"protein: GH113 beta-mannanase AaManA from Alicyclobacillus acidocaldarius, PDB entry 4cd6",260 µM (active)
O=C(c1ccc(F)c(F)c1Nc1ccc(I)cc1F)N1CC(O)([C@@H]2CCCCN2)C1,Ki,"protein: Dual specificity mitogen-activated protein kinase kinase 1, PDB entry 4lmn",5e-05 µM (active)
ON1CC=CCC1=S,Ki,"protein: Carbonic anhydrase 2 (H94D mutation), PDB entry 4jss",500 µM (active)
CC(C)(C)n1nc(-c2cccc3ccccc23)c2c(N)ncnc21,Ki,"protein: Aminoglycoside 3'-phosphotransferase AphA1-IAB, PDB entry 4gkh",21.5 µM (active)
CC(=O)N[C@@H](CC(=O)O)C(=O)N[C@@H](Cc1ccccc1)[P+](O)(O)C[C@@H](C)C(=O)N[C@@H](C)C(N)=O,Ki,"protein: Angiotensin Converting Enzyme N domain glycsoylation mutant (Ndom389), PDB entry 3nxq",0.007 µM (active)
C[C@H](C[P+](O)(O)[C@H](Cc1ccccc1)NC(=O)[C@H](N)Cc1nn[nH]n1)C(=O)N[C@@H](C)C(N)=O,Ki,"protein: ANGIOTENSIN-CONVERTING ENZYME, PDB entry 4bxk",0.0112 µM (active)
CC(=O)N[C@@H](CC(C)C)C(=O)N[C@H](C(=O)N[C@@H](Cc1ccccc1)C(=O)N[C@]1(C)CCCCCC/C=C/CCC[C@@](C)(C(=O)N[C@@H](CO)C(=O)N[C@@H](C)C(=O)N[C@@H](C)C(=O)O)NC(=O)[C@H](CC2CCC2)NC(=O)[C@H](CCC(N)=O)NC(=O)[C@H](C)NC(=O)[C@H](Cc2c[nH]c3ccccc23)NC(=O)[C@H](Cc2ccc(O)cc2)NC(=O)[C@H](CCC(=O)O)NC1=O)[C@@H](C)O,Ki,"protein: Protein Mdm4, PDB entry 4n5t",0.007 µM (active)
CS[C@@H](CCCC1C(=O)NC(N)NC1N)c1ccc(C(=O)N[C@@H](CCC(=O)O)C(=O)O)cc1 (stereo not given in full),Ki,"protein: Trifunctional purine biosynthetic protein adenosine-3, PDB entry 4ew2",0.21 µM (active)
CS[C@H](CCCC1C(=O)NC(N)NC1N)c1ccc(C(=O)N[C@@H](CCC(=O)O)C(=O)O)cc1 (stereo not given in full),Ki,"protein: Trifunctional purine biosynthetic protein adenosine-3, PDB entry 4ew3",0.18 µM (active)
NC(=O)[C@H]1CCCc2c1[nH]c1ccc(Cl)cc21,Ki,"protein: NAD-DEPENDENT PROTEIN DEACETYLASE SIRTUIN-3, MITOCHONDRIAL, PDB entry 4bvb",33.4 µM (active)
CC(C)N(C[C@H]1O[C@@H](n2cnc3c(N)ncnc32)[C@H](O)[C@@H]1O)C1CC(CCc2nc3ccc(C(C)(C)C)cc3[nH]2)C1 (stereo not given in full),Ki,"protein: Histone-lysine N-methyltransferase, H3 lysine-79 specific, PDB entry 4hra",8e-05 µM (active)
OC[C@H]1OCC[C@@H](O)[C@H]1O,Ki,"protein: GALACTOCEREBROSIDASE, PDB entry 4ccd",32 µM (active)
O=C(O)CCC(=O)O,Ki,"protein: Delta-1-pyrroline-5-carboxylate dehydrogenase, mitochondrial, PDB entry 4lh2",58000 µM (active)
N[C@@H](CCCNC(=O)C[P+](O)(O)O)C(=O)O,Ki,"protein: human ornithine transcarbamylase, PDB entry 1oth",0.1 µM (active)
OC[C@@H]1[C@@H](O)[C@H](O)[C@@H](O)[C@@H]1NCc1ccc(Br)cc1,Ki,"protein: strictosidine glucosidase, PDB entry 3zj8",127 µM (active)
N[C@@H](c1ccc(-n2cccn2)cc1)[P+](O)(O)O,Ki,"protein: M1 family aminopeptidase, PDB entry 4k5o",104 µM (active)
same,Ki,"protein: M17 leucyl aminopeptidase, PDB entry 4k3n",0.011 µM (active)
NC(N)c1ccc([C@H](N)[P+](O)(O)O)cc1,Ki,"protein: M1 family aminopeptidase, PDB entry 4k5p",345 µM (active)
NC(N)Nc1ccc([C@H](N)[P+](O)(O)O)cc1,Ki,"protein: M1 family aminopeptidase, PDB entry 4k5n",127 µM (active)
NC(N)Nc1ccc(C=O)cc1,Ki,"protein: Bovine beta trypsin, PDB entry 1gbt",10000 µM (active)
CCCNC(=O)[C@@H](NC(=O)[C@@](O)(CCCN(Cc1ccc(-c2ccncc2)cc1)NC(=O)[C@@H](NC(=O)OC)C(C)(C)C)Cc1ccc(CCC)cc1)C(C)C,Ki,"protein: HIV-1 protease, PDB entry 4cp7",0.0078 µM (active)
C=CCNC(=O)[C@@H](NC(=O)[C@@](O)(CCCN(Cc1ccc(Br)cc1)NC(=O)[C@@H](NC(=O)OC)C(C)(C)C)Cc1ccccc1)C(C)(C)C,Ki,"protein: PROTEASE, PDB entry 3zps",0.005 µM (active)
C=CCNC(=O)[C@@H](NC(=O)[C@@](O)(CCCN(Cc1ccc(-c2cccs2)cc1)NC(=O)[C@@H](NC(=O)OC)C(C)(C)C)Cc1ccc(CC=C)cc1)C(C)C,Ki,"protein: HIV-1 protease, PDB entry 4cpr",0.035 µM (active)
C=CCNC(=O)[C@@H](NC(=O)[C@@](O)(CCCN(Cc1ccc(-c2cccnc2)cc1)NC(=O)[C@@H](NC(=O)OC)C(C)(C)C)Cc1ccc(CC=C)cc1)C(C)C,Ki,"protein: HIV-1 protease, PDB entry 4cpq",0.018 µM (active)
